What was measured:
Assay in all cases: bioluminescence (viable cell) signal fold change after vs before treatment, normalised to DMSO (ratio); higher = more tumour cell growth / less inhibition
Details in all cases: 10 µM; treatment time 6 days
[1] = tested on: LEGO organoid PT (PTEN-/-; TP53-/-)
Experimental: (§1)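 Luc2-labelled iPSC-derived glioblastoma-like organoids (LEGOs, genotypes PT = PTEN-/-;TP53-/-, PTCC = plus CDKN2A/B-/-, PTN = plus NF1-/-) were treated with 10 uM drug for 6 days (applied every other day) at 37 C. Bioluminescence imaging was done before treatment and 2 days after the last dose. BLI signals were normalised to the DMSO control on the same day and then to the pre-treatment signal (N=3).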

[2] = tested on: LEGO organoid PTCC (PTEN-/-; TP53-/-; CDKN2A-/-; CDKN2B-/-)
Experimental: as §1

[3] = tested on: LEGO organoid PTN (PTEN-/-; TP53-/-; NF1-/-)
Experimental: as §1

| SMILES | bioluminescence [1] | bioluminescence [2] | bioluminescence [3] |
| --- | --- | --- | --- |
| CC/C(=C(\c1ccccc1)c1ccc(OCCN(C)C)cc1)c1ccccc1.O=C(O)CC(O)(CC(=O)O)C(=O)O [Tamoxifen Z-isomer citrate] | 0.933 | 1.41 | 6.34 |
| CCc1c2c(nc3ccc(OC(=O)N4CCC(N5CCCCC5)CC4)cc13)-c1cc3c(c(=O)n1C2)COC(=O)[C@]3(O)CC [Irinotecan] | – | 2.25 | 0.884 |
| CNS(=O)(=O)Cc1ccc2[nH]cc(CCN(C)C)c2c1.O=C(O)CCC(=O)O [Sumatriptan succinate] | 1.23 | 0.433 | 1.05 |
| Nc1nc2ccc(OC(F)(F)F)cc2s1 [Riluzole] | – | 1.26 | 1.01 |
| Cl.O=C1CC2(CCCC2)CC(=O)N1CCCCN1CCN(c2ncccn2)CC1 [Buspirone hydrochloride] | 1.22 | 1.47 | 0.759 |
| Cc1cccc(N(C)C(=S)Oc2ccc3ccccc3c2)c1 [Tolnaftate] | 1.01 | 0.931 | 1.31 |
| COc1ccc(Cl)cc1C(=O)NCCc1ccc(S(=O)(=O)NC(=O)NC2CCCCC2)cc1 [Glyburide] | 2.23 | 1.51 | 1.61 |
| CCCCCCCCCCC[C@@H](C[C@@H]1OC(=O)[C@H]1CCCCCC)OC(=O)[C@H](CC(C)C)NC=O [Orlistat] | 1.4 | 0.925 | 1.32 |
| Cc1ccc(C(=O)c2cc(O)c(O)c([N+](=O)[O-])c2)cc1 [Tolcapone] | 1.1 | 2.93 | 1.31 |
| CC(=O)[C@H]1CC[C@H]2[C@@H]3CCC4=CC(=O)CC[C@]4(C)[C@H]3CC[C@]12C [Progesterone] | 0.82 | 0.682 | 1.12 |
| CCc1c2c(nc3ccc(OC(=O)N4CCC(N5CCCCC5)CC4)cc13)-c1cc3c(c(=O)n1C2)COC(=O)[C@]3(O)CC.Cl.O.O.O [Irinotecan hydrochloride trihydrate] | 0.98 | 0.793 | 1.15 |
| COC(=O)N[C@H](C(=O)N[C@@H](Cc1ccccc1)[C@@H](O)CN(Cc1ccc(-c2ccccn2)cc1)NC(=O)[C@@H](NC(=O)OC)C(C)(C)C)C(C)(C)C.O=S(=O)(O)O [Atazanavir sulfate] | 1.05 | 0.573 | 6.56 |
| Cl.OC(CCN1CCCC1)(c1ccccc1)C1CCCCC1 (stereo not drawn) [Procyclidine hydrochloride] | 1.48 | 0.919 | 0.656 |
| CN1CC(=O)N2[C@H](c3ccc4c(c3)OCO4)c3[nH]c4ccccc4c3C[C@@H]2C1=O [Tadalafil] | 1.59 | 1.47 | 0.562 |
| C[C@@H]1O[C@@H]1P(=O)(O)O.NC(CO)(CO)CO [Fosfomycin Tromethamine] | 0.757 | 1.69 | 0.813 |
| C=C/C=C/C[C@@H](C)[C@@H](O)[C@H]1C(=O)N[C@@H](CC)C(=O)N(C)CC(=O)N(C)[C@@H](CC(C)C)C(=O)N[C@@H](C(C)C)C(=O)N(C)[C@@H](CC(C)C)C(=O)N[C@@H](C)C(=O)N[C@H](C)C(=O)N(C)[C@@H](CC(C)C)C(=O)N(C)[C@@H](CC(C)C)C(=O)N(C)[C@@H](C(C)C)C(=O)N1C [Voclosporin] | 0.414 | 0.723 | 0.446 |
| C[C@@H]1O[C@]2(CS1)CN1CCC2CC1.C[C@@H]1O[C@]2(CS1)CN1CCC2CC1.Cl.Cl.O [Cevimeline hydrochloride hemihydrate] | 0.884 | 1.04 | 0.522 |
| CN1CCN(C2=Nc3cc(Cl)ccc3Nc3ccccc32)CC1 [Clozapine] | – | 0.388 | 0.617 |
| COc1ccccc1OCC(O)COC(N)=O (stereo not drawn) [Methocarbamol] | 0.829 | 1.84 | 2.82 |
| CCCCS(=O)(=O)N[C@@H](Cc1ccc(OCCCCC2CCNCC2)cc1)C(=O)O [Tirofiban] | 0.741 | 1.21 | 0.848 |

| SMILES | bioluminescence [1] | bioluminescence [2] | bioluminescence [3] |
| --- | --- | --- | --- |
| C[C@H]1C[C@@H]2[C@H]([C@@H](O)C[C@@]3(C)[C@H]2CC[C@]3(O)C(=O)CO)[C@@]2(C)C=CC(=O)C=C12 [Methylprednisolone] | – | 0.882 | 1.17 |
| Clc1ccc(COC(Cn2ccnc2)c2ccc(Cl)cc2Cl)c(Cl)c1.O=[N+]([O-])O (stereo not drawn) [Miconazole nitrate] | – | 0.22 | 1.21 |
| Nc1nc(=O)n([C@@H]2CS[C@H](CO)O2)cc1F [Emtricitabine] | 0.905 | 0.872 | 0.495 |
| Cn1c(=O)c2[nH]cnc2n(C)c1=O [Theophylline] | 0.849 | 1.2 | 2.42 |
| Nc1ncnc2c1ncn2[C@@H]1O[C@H](CO)[C@@H](O)[C@H]1OP(=O)(O)O [Adenosine-2'-monophosphate] | 1.31 | 1.96 | 1.26 |
| CN1C(=O)OC(C)(C)C1=O [Trimethadione] | 0.57 | 1.38 | 0.909 |
| CCc1cc(/C(C)=N/OCc2ccc(C3CCCCC3)c(C(F)(F)F)c2)ccc1CN1CC(C(=O)O)C1 [Siponimod] | 0.646 | 2.91 | 0.811 |
| CCCOc1ccc(S(=O)(=O)NCCC2CCCN2C)cc1-c1nc2c(CCC)nn(C)c2c(=O)[nH]1 (stereo not drawn) [Udenafil] | 1.36 | 1.32 | 1.09 |
| CC(=O)Nc1nnc(S(N)(=O)=O)s1 [Acetazolamide] | 1.6 | 1.7 | 2.04 |
| CCN(CC)C(=O)[C@]1(c2ccccc2)C[C@@H]1CN.Cl [Milnacipran hydrochloride] | 1.54 | 1.02 | 2.39 |
| C#Cc1cccc(Nc2ncnc3cc(OCCOC)c(OCCOC)cc23)c1 [Erlotinib] | 0.504 | 4.27 | 1.82 |
| CCn1c(=O)c2c(nc(/C=C/c3ccc(OC)c(OC)c3)n2C)n(CC)c1=O [Istradefylline] | 0.737 | 3.38 | 6.31 |
| CC(C)c1nc(CN(C)C(=O)N[C@H](C(=O)N[C@@H](Cc2ccccc2)C[C@H](O)[C@H](Cc2ccccc2)NC(=O)OCc2cncs2)C(C)C)cs1 [Ritonavir] | – | 2 | 1.83 |
| C[C@@H](Oc1cc(-c2cnn(C3CCNCC3)c2)cnc1N)c1c(Cl)ccc(F)c1Cl [Crizotinib] | – | 0.43 | 0.303 |
| CCN(CC)CC(=O)Nc1c(C)cccc1C [Xylocaine] | – | 1.13 | 1.22 |
| CN1[C@@H]2CCC[C@H]1C[C@@H](NC(=O)c1nn(C)c3ccccc13)C2.Cl [Granisetron hydrochloride] | – | 0.701 | 1.92 |
| CC(=O)c1c(C)c2cnc(Nc3ccc(N4CCNCC4)cn3)nc2n(C2CCCC2)c1=O.O=S(=O)(O)CCO [Palbociclib Isethionate] | – | 2.84 | 1.14 |
| CC(=O)OCC(=O)[C@@]1(O)[C@H](C)C[C@H]2[C@@H]3CCC4=CC(=O)C=C[C@]4(C)[C@@]3(F)[C@@H](O)C[C@@]21C [Dexamethason acetate] | – | 0.467 | 1.53 |
| COc1c(N2CCNC(C)C2)c(F)cc2c(=O)c(C(=O)O)cn(C3CC3)c12 (stereo not drawn) [Gatifloxacin] | – | 0.933 | 4.79 |
| COc1cc2c(cc1OC)C(=O)C(CC1CCN(Cc3ccccc3)CC1)C2 (stereo not drawn) [Donepezil] | – | 0.645 | 1.1 |

| SMILES | bioluminescence [1] | bioluminescence [2] | bioluminescence [3] |
| --- | --- | --- | --- |
| CC/C(=C(\c1ccccc1)c1ccc(OCCN(C)C)cc1)c1ccccc1 [Tamoxifen] | – | 0.468 | 0.103 |
| Cl.Nc1c2c(nc3ccccc13)CCCC2.O [Tacrine hydrochloride hydrate] | – | 0.819 | 1.22 |
| CN(C)CCC=C1c2ccccc2COc2ccccc21.Cl [Doxepin hydrochloride] | – | 1.05 | 0.742 |
| Cc1cc2c(s1)Nc1ccccc1N=C2N1CCN(C)CC1 [Olanzapine] | – | 0.712 | 1.81 |
| CCCCCCCCc1ccc(CCC(N)(CO)CO)cc1.Cl [Fingolimod hydrochloride] | – | 1.07 | 0.473 |
| CCOC(=O)OC(C)OC(=O)[C@@H]1N2C(=O)[C@@H](NC(=O)[C@H](N)c3ccccc3)[C@H]2SC1(C)C.Cl (stereo partly drawn) [Bacampicillin hydrochloride] | – | 1.35 | 3.29 |
| O=C(CCCCCCC(=O)Nc1ccccc1)NO [Vorinostat] | – | 0.409 | 0.384 |
| O=C1CCc2ccc(OCCCCN3CCN(c4cccc(Cl)c4Cl)CC3)cc2N1 [Aripiprazole] | – | 0.382 | 0.284 |
| COc1cc(Nc2ncc(F)c(Nc3ccc4c(n3)N(COP(=O)(O)O)C(=O)C(C)(C)O4)n2)cc(OC)c1OC [Fostamatinib] | – | 0.182 | 0.0646 |
| CN(CCOc1ccc(CC2SC(=O)NC2=O)cc1)c1ccccn1 (stereo not drawn) [Rosiglitazone] | – | 1.87 | 1.22 |
| CC1(C)S[C@@H]2[C@H](NC(=O)[C@H](N)c3ccc(O)cc3)C(=O)N2[C@H]1C(=O)O.O.O.O [Amoxicillin trihydrate] | – | 2.36 | 0.841 |
| CN1CCN2c3ncccc3Cc3ccccc3C2C1 (stereo not drawn) [Mirtazapine] | – | 1.47 | 0.789 |
| COc1cc2ncnc(Nc3ccc(F)c(Cl)c3)c2cc1NC(=O)/C=C/CN1CCCCC1 [Dacomitinib] | – | 0.0502 | 0 |
| Cl.CN(C)CC\C=C1\c2ccccc2C=Cc2ccccc12 [Cyclobenzaprine hydrochloride] | – | 1.61 | 3.73 |
| Cl.N=C(N)NC(=O)Cc1c(Cl)cccc1Cl [Guanfacine hydrochloride] | – | 1.24 | 0.496 |
| CC(=O)O.Cc1c(-c2ccc(O)cc2)n(Cc2ccc(OCCN3CCCCCC3)cc2)c2ccc(O)cc12 [Bazedoxifene acetate] | – | 1.37 | 0.0363 |
| CCc1cccc2c3c([nH]c12)C(CC)(CC(=O)O)OCC3 (stereo not drawn) [Etodolac] | – | 0.917 | 1.19 |
| CN(C)CCCN1c2ccccc2CCc2ccc(Cl)cc21.Cl [Clomipramine hydrochloride] | – | 0.71 | 1.5 |

Source: the supplement of paper PMC10811239
